Results: PubChem BioAssay AID1851 (National Center for Advancing Translational Sciences (NCATS), 2009)
About 4,000 (25%) of roughly 16,000 compounds were called active. Not shown: some 26% with an inconclusive outcome. These entries were drawn from the full list. Unmarked numbers belong to inactive results. Calls follow the shape of the dose curve; as a rule, active = well fitted curve in the direction sought with a large enough effect; inconclusive = small, poorly fitted or top-dose-only effect, or effect the other way; inactive = no such curve, though single readings can be large or run the other way.

Each compound was assayed against Cytochrome P450 2C9 (Homo sapiens) (UniProt P11712) (assay: Cytochrome panel assay with activity outcomes). Conditions: recombinant CYP, pro-luciferin dealkylation, luminescence, p450-cyp2c9; series mostly up to 57.1 µM.
% is scaled to controls: 0 for no effect and ±100 for the full control effect.

Sequence of Cytochrome P450 2C9 (Homo sapiens) (P11712 whole entry, looked up): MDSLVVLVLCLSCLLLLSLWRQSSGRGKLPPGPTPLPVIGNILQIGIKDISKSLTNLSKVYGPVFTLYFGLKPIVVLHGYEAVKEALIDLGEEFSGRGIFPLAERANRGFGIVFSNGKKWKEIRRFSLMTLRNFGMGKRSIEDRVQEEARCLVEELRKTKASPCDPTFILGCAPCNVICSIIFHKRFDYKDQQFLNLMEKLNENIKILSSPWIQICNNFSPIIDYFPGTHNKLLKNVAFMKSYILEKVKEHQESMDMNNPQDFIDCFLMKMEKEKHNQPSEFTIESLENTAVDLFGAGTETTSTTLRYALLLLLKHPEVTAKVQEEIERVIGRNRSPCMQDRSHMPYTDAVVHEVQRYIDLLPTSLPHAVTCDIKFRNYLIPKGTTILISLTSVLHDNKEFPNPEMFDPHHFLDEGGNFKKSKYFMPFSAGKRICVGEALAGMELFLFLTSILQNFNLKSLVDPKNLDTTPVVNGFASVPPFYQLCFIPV

Structure (SMILES) | activity, negative = inhibition | AC50
CN1CCC2(CC1)CCN(C(=O)Oc1ccccc1)CC2 | inactive | –
COc1cc2c(cc1OC)[C@H](C)NCC2 | inactive | –
C[C@@]12CC[C@H]3[C@H](CC=C4C[C@@H](O)CC[C@@]43C)[C@@H]1CC[C@@H]2N(CCO)CCO | 7.98% [at 11.4 µM] | –
CC(=O)OCC1=C(C(=O)O)N2C(=O)[C@@H](N)[C@@H]2SC1 | inactive | –
C[N+](C)(C)CC#CCN1CCCC1=O | inactive | –
Cc1ccc(N2C(=O)/C(=C/c3ccc(CN(CCC#N)S(C)(=O)=O)o3)C(=O)NC2=S)cc1C | – | 12.6 µM (active)
N[C@H](Cn1ccc(=O)[nH]c1=O)C(=O)O | inactive | –
CCCN1CCO[C@@H]2c3cc(O)ccc3OC[C@H]21 | inactive | –
CC(C)CCC[C@@H](C)[C@@H]1CC[C@@H]2[C@H]3CC[C@H]4C[C@@H](N)CC[C@@]4(C)[C@@H]3CC[C@]21C | 4.77% [at 11.4 µM] | –
[N-]=[N+]=NCC(=O)c1c[nH]c(=O)[nH]c1=O | -6.58% [at 11.4 µM] | –
CNC(=O)Oc1ccc2c(c1)[C@@]1(C)CCN(C)[C@@H]1N2C | 28.3% [at 25.6 µM] | –
CCN(CC)CCO[C@H]1CC[C@@]2(C)C(=CC[C@@H]3[C@H]2CC[C@]2(C)C(=O)CC[C@H]32)C1 | inactive | –
COc1ccc2[nH]cc(C3=CCNCC3)c2c1 | inactive | –
CC12CN3CC(C)(CN(C1)C31CCSCC1)C2=O | inactive | –
Oc1ccc(CCNCc2cc3c(cc2Br)OCO3)cc1 | -10.6% [at 11.4 µM] | –
C[C@H](N)Cc1c[nH]c2ccc(O)cc12 | inactive | –
Fc1ccc(C(OCCN2CCN(C/C=C\c3ccccc3)CC2)c2ccc(F)cc2)cc1 | – | 7.94 µM (active)
CCOC(=O)c1ncn2c1[C@H]1CCCN1C(=O)c1cc(OC)ccc1-2 | inactive | –
NCCSC(c1ccccc1)c1ccccc1 | – | 1 µM (active)
CCN(CC)C(=O)N[C@@H]1C[C@H]2c3cccc4[nH]cc(c34)C[C@@H]2N(C)C1 | inactive | –
O=c1[nH]oc2c1CCNC2 | inactive | –
